The values below come from PubChem BioAssay (EPA / NIEHS).

SMILES strings stand for the structures. Results filed as inconclusive are left out. Activity calls are given as the source filed them. The calls were made as follows: active = hit-call score of the fitted dose curve at least 0.9, where 1 is the maximum; inconclusive = response in the unintended direction; inactive = score below 0.9.

Experiment [1] deals with Androgen receptor (Homo sapiens) (UniProt P10275). Nature of the experiment: ATG_AR_TRANS: Attagene TRANS-FACTORIAL HepG2 Assay for human Androgen Receptor (AR) (AID 2282973). The settings on record: HepG2 Attagene TRANS-FACTORIAL AR reporter transcription. An outline of the steps:
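Steps: transfect HepG2 with multiple GAL4-UAS reporter transcription units (TRANS format, exogenous NR-Gal4 protein); dose 24 h; isolate RNA, reverse-transcribe, PCR-amplify, FAM-label, HpaI-digest; resolve by capillary electrophoresis. Positive direction vs DMSO.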

Experiment [2] addresses rat CYP1A2, Cyp1a2 (gene 24297) (UniProt P04799). Nature of the experiment: NVS_ADME_rCYP1A2: NovaScreen (NVS) CYP450-related Enzyme Activity (ADME) Assay for rat CYP1A2 (AID 2283115). An outline of the steps:
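Primary testing ran in duplicate at 10 uM, with actives re-tested across concentration series. Fluorescence intensity from substrate turnover by recombinant protein, measured 1 hour post-dosing, with signal loss scored against acetonitrile vehicle.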

In experiment [3] the test system is rat Monoamine Oxidase, MAO-A, Central (MAOAC), gene 29253. Nature of the experiment: NVS_ENZ_rMAOAC: NovaScreen (NVS) Enzymatic Assay for rat Monoamine Oxidase, MAO-A, Central (MAOAC) (AID 2283243).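 Also: potency refers to inhibition seen as signal drop below DMSO baseline.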 In a few lines: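 Single-concentration duplicate testing at 25 uM, then concentration-response for actives, in a lysate-based radiodetection MAO-A activity assay from rat brain. Enzyme activity measured 1.5 hours post-dosing; DMSO served as negative control and baseline.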

Experiment [4] addresses human Acetylcholinesterase (AChE), ACHE (gene 43) (UniProt P22303). Nature of the experiment: NVS_ENZ_hAChE: NovaScreen (NVS) Enzymatic Assay for human Acetylcholinesterase (AChE) (AID 2283129). An outline of the steps: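 Actives from a duplicate single-point screen (25 uM) were followed up in concentration series. Enzyme activity read by absorbance (colorimetric) 0.33 hour after dosing, cell-free, normalized to DMSO, with loss of signal scored.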

The target of experiment [5] is human Caspase 10 (CASP10), CASP10 (gene 843) (UniProt Q92851). Nature of the experiment: NVS_ENZ_hCASP10: NovaScreen (NVS) Enzymatic Assay for human Caspase 10 (CASP10) (AID 2283133). In a few lines: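 Fluorescence-intensity enzyme read-out of E. coli-expressed CASP10 activity, 1 h after compound. Single-point duplicates at 25 uM preceded concentration-response testing (top 50 uM) of hits; inhibition expressed as signal loss versus DMSO.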

The target of experiment [6] is human Fibroblast Growth Factor Receptor 1 (FGFR1), FGFR1 (gene 2260) (UniProt P11362). Briefly: NVS_ENZ_hFGFR1: NovaScreen (NVS) Enzymatic Assay for human Fibroblast Growth Factor Receptor 1 (FGFR1) (AID 2283159).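 Also: hits lower the signal so potencies describe inhibitors of the kinase.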 In a few lines:
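Cell-free recombinant kinase with fluorescent substrate, product separated by electrophoretic mobility shift; read 1 hour after dosing, loss of signal relative to DMSO. Initial screen in duplicate at 25 uM, actives followed in concentration series.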

Experiment [7] deals with human Matrix Metalloproteinase-1 (MMP1), MMP1 (gene 4312) (UniProt P03956). Briefly: NVS_ENZ_hMMP1: NovaScreen (NVS) Enzymatic Assay for human Matrix Metalloproteinase-1 (MMP1) (AID 2283181). An outline of the steps: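 Cell-free fluorescent substrate assay of human MMP1, read after 1 h. A single 25 uM duplicate screen was followed by concentration series to a maximum of 50 uM for actives meeting threshold; inhibition analysed against DMSO baseline.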

Experiment [8] addresses human Protein Tyrosine Phosphatase Receptor Type C (PTPRC), PTPRC (gene 5788) (UniProt P08575). Nature of the experiment: NVS_ENZ_hPTPRC: NovaScreen (NVS) Enzymatic Assay for human Protein Tyrosine Phosphatase Receptor Type C (PTPRC) (AID 2283212). In a few lines: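 Absorbance-based phosphatase activity of human PTPRC protein extracted from yeast was measured 1 h post-dosing. Compounds first tested at 25 uM in duplicate, then those passing threshold in singleton concentration series to 50 uM.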

Experiment [9] has as its target human CYP4F12, CYP4F12 (gene 66002) (UniProt Q9HCS2). Nature of the experiment: NVS_ADME_hCYP4F12: NovaScreen (NVS) CYP450-related Enzyme Activity (ADME) Assay for human CYP4F12 (AID 2283111). An outline of the steps: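 Recombinant enzyme with a fluorescent substrate, signal read at 0.5 h post-dose; activity loss analysed relative to acetonitrile. Compounds first run in duplicate at 10 uM, with follow-up concentration-response testing of actives.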

The target in experiment [10] is Bile acid receptor (Homo sapiens) (UniProt Q96RI1). Briefly: NVS_NR_hFXR_Agonist: NovaScreen (NVS) Nuclear Receptor Binding Assay for human Farnesoid X Receptor Agonism (FXR) (AID 2283347). In a few lines:
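Agonist-mode FXR assay read by time-resolved FRET 1 h after compound addition, using isolated human receptor protein without cells. Duplicate 25 uM single-point primary screen, concentration series for confirmed actives; DMSO as baseline.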

In experiment [11] the target is rat Monoamine Oxidase, MAO-B, Central (MAOBC), Maob (gene 25750) (UniProt P19643). Nature of the experiment: NVS_ENZ_rMAOBC: NovaScreen (NVS) Enzymatic Assay for rat Monoamine Oxidase, MAO-B, Central (MAOBC) (AID 2283238). In a few lines: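 Actives from a duplicate 25 uM screen went on to singleton concentration-response with a 50 uM maximum. Enzyme source was rat brain tissue MAO-B, assayed cell-free. Radiolabelled product was counted by scintillation 1.17 h post-dose, with signal loss relative to DMSO.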
Chain of rat Monoamine Oxidase, MAO-B, Central (MAOBC), Maob (gene 25750) (P19643 whole entry, looked up): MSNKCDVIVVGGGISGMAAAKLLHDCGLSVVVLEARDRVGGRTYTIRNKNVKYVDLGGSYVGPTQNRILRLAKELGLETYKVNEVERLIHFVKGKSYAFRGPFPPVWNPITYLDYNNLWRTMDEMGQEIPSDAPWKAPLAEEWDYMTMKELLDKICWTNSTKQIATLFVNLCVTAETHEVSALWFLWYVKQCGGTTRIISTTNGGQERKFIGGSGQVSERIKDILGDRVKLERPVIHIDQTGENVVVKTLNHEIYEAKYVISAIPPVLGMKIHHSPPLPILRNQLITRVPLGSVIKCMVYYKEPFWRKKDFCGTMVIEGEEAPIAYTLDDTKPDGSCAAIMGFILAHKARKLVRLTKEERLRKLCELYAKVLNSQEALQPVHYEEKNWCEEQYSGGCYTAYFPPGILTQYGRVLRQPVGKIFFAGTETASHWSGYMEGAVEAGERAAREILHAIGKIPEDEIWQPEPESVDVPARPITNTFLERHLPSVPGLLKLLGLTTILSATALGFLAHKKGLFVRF

Chain of Androgen receptor (Homo sapiens) (P10275 whole entry, looked up, the tested form may be a part): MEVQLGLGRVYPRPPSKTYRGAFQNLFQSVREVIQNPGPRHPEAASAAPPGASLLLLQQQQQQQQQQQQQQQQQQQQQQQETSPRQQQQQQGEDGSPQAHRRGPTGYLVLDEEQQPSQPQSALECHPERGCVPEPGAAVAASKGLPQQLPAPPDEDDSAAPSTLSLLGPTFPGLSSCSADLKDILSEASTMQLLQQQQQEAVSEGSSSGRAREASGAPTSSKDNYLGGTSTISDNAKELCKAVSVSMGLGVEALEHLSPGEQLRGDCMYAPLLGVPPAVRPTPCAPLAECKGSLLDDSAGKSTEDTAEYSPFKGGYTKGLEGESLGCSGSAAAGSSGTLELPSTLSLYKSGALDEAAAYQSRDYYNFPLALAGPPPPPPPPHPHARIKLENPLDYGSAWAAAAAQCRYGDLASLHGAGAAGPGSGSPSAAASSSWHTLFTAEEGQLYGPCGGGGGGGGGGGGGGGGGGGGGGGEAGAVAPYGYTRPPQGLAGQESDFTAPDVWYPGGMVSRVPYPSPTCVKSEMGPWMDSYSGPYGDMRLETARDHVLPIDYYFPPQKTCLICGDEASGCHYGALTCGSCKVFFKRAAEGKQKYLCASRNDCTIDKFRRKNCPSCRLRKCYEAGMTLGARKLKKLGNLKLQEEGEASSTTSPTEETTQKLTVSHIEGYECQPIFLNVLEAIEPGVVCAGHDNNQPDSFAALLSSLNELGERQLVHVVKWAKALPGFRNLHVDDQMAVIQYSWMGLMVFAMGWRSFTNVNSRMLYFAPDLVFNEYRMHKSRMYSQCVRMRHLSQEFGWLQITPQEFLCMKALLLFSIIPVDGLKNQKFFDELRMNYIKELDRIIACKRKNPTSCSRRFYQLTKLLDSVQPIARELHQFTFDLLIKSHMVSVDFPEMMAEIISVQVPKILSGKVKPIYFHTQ
Chain of human Acetylcholinesterase (AChE), ACHE (gene 43) (P22303 whole entry, looked up): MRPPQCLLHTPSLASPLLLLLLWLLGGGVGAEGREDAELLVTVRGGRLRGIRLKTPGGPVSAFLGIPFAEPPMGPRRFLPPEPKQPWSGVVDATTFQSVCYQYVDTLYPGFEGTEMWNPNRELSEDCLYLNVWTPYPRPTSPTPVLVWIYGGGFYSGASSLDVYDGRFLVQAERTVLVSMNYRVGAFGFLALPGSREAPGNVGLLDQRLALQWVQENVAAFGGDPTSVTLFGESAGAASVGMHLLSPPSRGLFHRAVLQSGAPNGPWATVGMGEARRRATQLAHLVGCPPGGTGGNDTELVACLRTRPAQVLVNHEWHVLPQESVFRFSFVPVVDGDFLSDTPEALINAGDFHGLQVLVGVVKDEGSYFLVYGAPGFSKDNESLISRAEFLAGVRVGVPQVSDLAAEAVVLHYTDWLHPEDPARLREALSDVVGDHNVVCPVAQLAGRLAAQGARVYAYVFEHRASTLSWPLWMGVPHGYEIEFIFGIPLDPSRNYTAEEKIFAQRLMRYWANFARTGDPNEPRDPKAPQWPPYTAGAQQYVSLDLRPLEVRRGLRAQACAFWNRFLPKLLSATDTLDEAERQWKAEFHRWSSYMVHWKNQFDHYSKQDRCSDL
Chain of rat CYP1A2, Cyp1a2 (gene 24297) (P04799 whole entry, looked up): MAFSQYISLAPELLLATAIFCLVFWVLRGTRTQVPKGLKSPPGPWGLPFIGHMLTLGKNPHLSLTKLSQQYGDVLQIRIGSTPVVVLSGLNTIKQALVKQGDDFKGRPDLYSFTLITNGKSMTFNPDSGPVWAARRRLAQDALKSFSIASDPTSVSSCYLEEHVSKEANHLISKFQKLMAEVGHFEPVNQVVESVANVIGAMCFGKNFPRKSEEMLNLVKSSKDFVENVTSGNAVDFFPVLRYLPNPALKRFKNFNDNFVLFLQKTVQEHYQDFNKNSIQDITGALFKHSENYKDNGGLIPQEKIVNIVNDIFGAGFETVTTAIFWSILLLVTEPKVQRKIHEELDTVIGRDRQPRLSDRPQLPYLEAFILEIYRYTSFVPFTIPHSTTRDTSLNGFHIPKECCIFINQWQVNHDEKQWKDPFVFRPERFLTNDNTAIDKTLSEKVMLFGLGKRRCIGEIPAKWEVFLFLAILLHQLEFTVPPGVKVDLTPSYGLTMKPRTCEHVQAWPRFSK
Chain of human Fibroblast Growth Factor Receptor 1 (FGFR1), FGFR1 (gene 2260) (P11362 whole entry, looked up): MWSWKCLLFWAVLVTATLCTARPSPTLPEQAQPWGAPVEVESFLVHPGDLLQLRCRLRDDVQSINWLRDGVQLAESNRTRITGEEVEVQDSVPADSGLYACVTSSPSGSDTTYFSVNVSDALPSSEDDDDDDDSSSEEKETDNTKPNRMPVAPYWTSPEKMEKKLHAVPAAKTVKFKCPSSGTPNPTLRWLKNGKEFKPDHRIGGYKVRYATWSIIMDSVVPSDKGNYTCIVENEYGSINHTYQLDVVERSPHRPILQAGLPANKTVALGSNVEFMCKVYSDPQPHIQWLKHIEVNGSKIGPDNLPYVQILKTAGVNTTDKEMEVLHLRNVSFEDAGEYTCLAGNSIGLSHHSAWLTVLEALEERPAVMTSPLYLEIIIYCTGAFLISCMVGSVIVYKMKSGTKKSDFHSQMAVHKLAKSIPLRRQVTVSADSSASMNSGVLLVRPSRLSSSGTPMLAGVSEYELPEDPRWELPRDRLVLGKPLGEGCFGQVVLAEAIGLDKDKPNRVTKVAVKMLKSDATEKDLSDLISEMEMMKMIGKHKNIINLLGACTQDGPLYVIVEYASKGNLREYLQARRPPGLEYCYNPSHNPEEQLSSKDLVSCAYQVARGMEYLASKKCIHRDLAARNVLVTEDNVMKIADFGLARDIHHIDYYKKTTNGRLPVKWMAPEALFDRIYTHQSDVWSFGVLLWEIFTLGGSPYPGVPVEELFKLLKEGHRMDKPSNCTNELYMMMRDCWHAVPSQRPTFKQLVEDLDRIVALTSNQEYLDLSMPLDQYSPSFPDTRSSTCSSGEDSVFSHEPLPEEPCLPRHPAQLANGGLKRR
Chain of human Caspase 10 (CASP10), CASP10 (gene 843) (Q92851 whole entry, looked up): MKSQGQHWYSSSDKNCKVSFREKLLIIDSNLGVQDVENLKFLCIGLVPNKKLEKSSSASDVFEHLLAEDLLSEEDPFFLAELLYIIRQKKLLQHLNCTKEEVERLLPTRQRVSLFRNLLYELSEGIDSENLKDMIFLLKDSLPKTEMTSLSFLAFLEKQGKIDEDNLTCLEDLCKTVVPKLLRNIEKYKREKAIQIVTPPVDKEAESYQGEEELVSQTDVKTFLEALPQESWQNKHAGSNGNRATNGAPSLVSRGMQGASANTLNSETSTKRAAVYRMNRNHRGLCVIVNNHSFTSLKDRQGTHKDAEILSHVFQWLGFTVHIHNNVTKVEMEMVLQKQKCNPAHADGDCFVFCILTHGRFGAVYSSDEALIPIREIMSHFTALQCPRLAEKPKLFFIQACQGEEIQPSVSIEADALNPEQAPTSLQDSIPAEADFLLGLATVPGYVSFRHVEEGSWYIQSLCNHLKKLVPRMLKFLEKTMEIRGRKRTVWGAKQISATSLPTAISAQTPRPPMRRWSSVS
Chain of human Matrix Metalloproteinase-1 (MMP1), MMP1 (gene 4312) (P03956 whole entry, looked up): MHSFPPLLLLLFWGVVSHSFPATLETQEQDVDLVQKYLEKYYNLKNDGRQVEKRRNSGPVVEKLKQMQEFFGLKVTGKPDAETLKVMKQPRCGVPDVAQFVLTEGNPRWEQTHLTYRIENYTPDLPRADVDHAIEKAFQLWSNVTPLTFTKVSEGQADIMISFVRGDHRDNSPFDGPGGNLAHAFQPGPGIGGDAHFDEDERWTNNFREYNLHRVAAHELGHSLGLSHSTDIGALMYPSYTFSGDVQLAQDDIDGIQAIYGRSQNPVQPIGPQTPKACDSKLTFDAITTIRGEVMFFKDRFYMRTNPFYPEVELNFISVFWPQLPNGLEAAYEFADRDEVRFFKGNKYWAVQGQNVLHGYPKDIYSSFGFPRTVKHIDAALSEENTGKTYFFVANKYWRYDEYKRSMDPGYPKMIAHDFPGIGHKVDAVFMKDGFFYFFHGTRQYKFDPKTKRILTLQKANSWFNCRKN
Chain of human CYP4F12, CYP4F12 (gene 66002) (Q9HCS2 whole entry, looked up): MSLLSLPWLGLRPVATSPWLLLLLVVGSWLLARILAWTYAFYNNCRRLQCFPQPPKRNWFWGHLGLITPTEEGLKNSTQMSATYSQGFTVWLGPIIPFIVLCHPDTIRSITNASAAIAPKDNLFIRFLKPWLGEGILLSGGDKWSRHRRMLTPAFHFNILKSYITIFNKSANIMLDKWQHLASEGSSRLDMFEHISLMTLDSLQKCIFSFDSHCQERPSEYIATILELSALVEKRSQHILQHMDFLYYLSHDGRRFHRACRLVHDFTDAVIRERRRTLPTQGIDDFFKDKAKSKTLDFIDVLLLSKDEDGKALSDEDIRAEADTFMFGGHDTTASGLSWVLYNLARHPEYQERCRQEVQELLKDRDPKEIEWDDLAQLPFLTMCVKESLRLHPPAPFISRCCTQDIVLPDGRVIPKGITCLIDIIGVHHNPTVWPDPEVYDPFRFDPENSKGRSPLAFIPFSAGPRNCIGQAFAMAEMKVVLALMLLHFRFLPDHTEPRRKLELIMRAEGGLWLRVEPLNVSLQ

As for `O=C(c1ccccc1)c1ccc(Cl)cc1`, in [1], the compound was classed as inactive.
Still for that read-out and setting: in the case of `O=S(=O)(O)c1ccc(Nc2nc(Nc3ccc(C=Cc4ccc(Nc5nc(Nc6ccc(S(=O)(=O)O)cc6)nc(N(CCO)CCO)n5)cc4S(=O)(=O)O)c(S(=O)(=O)O)c3)nc(N(CCO)CCO)n2)cc1` it was “inactive”.
Same read-out and setting: the value for `c1ccc2cc(Nc3ccc(Nc4ccc5ccccc5c4)cc3)ccc2c1` was “inactive”.
Consider `O=S1(=O)CC(Cl)(Cl)C(Cl)(Cl)C1`, for which the compound was classed as inactive in experiment [1], in [2] and in [3].
Turning to `CCCN(C1CCN(C(=O)C2CCNCC2)CC1)[C@@H]1CCc2ccc(OC)cc2C1`, the compound was classed as inactive in [1]. Besides, the half-maximal activity concentration (AC50) (in general, the concentration giving half of the maximal activity seen) in experiment [4] was 35.2 µM (active).
Turning to `CCCCCCCCCCCCCCCCOS(=O)(=O)O`, the result in [1] and in experiment [5] was inactive. For the same compound, the AC50 in [4] is 16.8 µM (active); in experiment [6], 1.41 µM (active); in experiment [7], 4.54 µM (active); in experiment [8] it was 6.6 µM (active).
Regarding `O=C(OC(=O)C(F)(F)C(F)(F)F)C(F)(F)C(F)(F)F`, in experiment [1], the result was inactive.
Take `CC1(C)C(=O)N(Br)C(=O)N1Br`: the outcome in experiment [1] and in experiment [10] was inactive. The AC50 in experiment [9] is 2.18 µM (active).
Take `O=C(C=Cc1ccccc1)OCC=Cc1ccccc1`: the result in [1] was inactive.
Still for that read-out and setting: in the case of `CCCC1CCOC(C)S1` (stereo not drawn) it was “inactive”.
Consider `CN(C)C(=O)Nc1ccc(Cl)c(Cl)c1`, for which the outcome in experiment [1], in experiment [2] and in [11] was inactive.
